Giardia FBPA inh = Giardia lamblia aldolase inhibition; 0.71% of 290,000 active; purified Giardia FBPA; Potency, µM (highest dose often 59.6 µM), usual class: inhibitors; A8B2U2; note: nearly all actives have a fitted effect of over 55% in size
Target sequence (A8B2U2 whole entry, looked up): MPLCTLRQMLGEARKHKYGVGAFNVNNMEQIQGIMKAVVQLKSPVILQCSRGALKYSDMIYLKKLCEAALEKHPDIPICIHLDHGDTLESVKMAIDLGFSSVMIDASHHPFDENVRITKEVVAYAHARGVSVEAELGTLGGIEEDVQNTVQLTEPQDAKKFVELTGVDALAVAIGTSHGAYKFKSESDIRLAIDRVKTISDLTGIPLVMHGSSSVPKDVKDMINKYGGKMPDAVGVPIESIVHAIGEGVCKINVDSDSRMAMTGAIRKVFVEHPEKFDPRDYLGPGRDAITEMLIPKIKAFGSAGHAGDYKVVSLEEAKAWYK
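Giardia FBPA (40 nM reagent) was preincubated 10 min at RT with compound (up to 57.5 uM final), then substrate plus GAPDH/TPI/NAD/arsenate coupling system with diaphorase/resazurin was added; resorufin fluorescence (525/598 nm) was read after 20 min.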
Pf growth 96h = P. falciparum growth inhibition at 96 hours; P. falciparum luciferase reporter growth, 96 h; Potency, µM (highest dose often 28.7 µM), usual class: inhibitors; 6.9% of 320,000 active; AID 504834
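P. falciparum expressing integrated firefly luciferase, in erythrocytes at 2% hematocrit, 0.05% parasitemia, incubated with compounds 96 h at 37 C, 5% CO2. Growth inhibition read as loss of luminescence; two-generation exposure targets delayed-death apicoplast inhibitors.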
Pf growth 48h = P. falciparum growth inhibition at 48 hours (one generation); 5.9% of 310,000 active; Potency, µM (titrated, usually from 28.7 µM), most hits filed as inhibitors; AID 504832; P. falciparum luciferase growth in erythrocytes, 48 h
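In quantitative HTS format, infected erythrocytes bearing luciferase-reporter parasites were treated for a single generation at 37 C. Luminescence after adding detection reagent served as the growth measure.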
Shiga inhibitor = blocks Shiga toxin action in Vero cells. Vero cells, Shiga toxin protein synthesis inhibition reporter. inhibition, % at 38.7 µM. 9.2% of 290,000 active. AID 2315; in the data active = inhibition mostly above about 28%, no sharp cut-off; inactive = mostly below about 43%
CHX counter = affects cycloheximide protein synthesis inhibition readout, counter-screen. cell reporter, cycloheximide protein synthesis inhibition counterscreen. max response, %. 12% of 300,000 active. AID 2314; in the data active = max response mostly above about 13%, no sharp cut-off; inactive = mostly below about 14%; note: read at 38.3 µM for the half of the compounds with a filed dose
NS1 inh = blocks influenza NS1 protein function; 0.4% of 270,000 active; Potency, µM (titrated, usually from 46.1 µM); calls by dose curve; note: actives are rising curves; nearly all actives have a fitted effect of over 50% in size
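OD600 was taken as the measure of yeast growth restored by compound in an NS1-expressing S. cerevisiae strain. Cells had been washed out of glucose medium and diluted 1:100 into galactose -URA medium, pH 6.0.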
Large screens that a line does not name were inactive. Sampled rows, rich in hits. Any-hit rate of the full collection: about 21%. Unless noted, calls come from the whole dose curve; as a rule, active = well fitted curve in the direction sought with a large enough effect; inconclusive = small, poorly fitted or top-dose-only effect, or another doubt; inactive = no such curve, though single readings can be large; an effect the other way counts as inactive or inconclusive.

O=C(Nc1ccccc1Oc1cccnc1)C1CCCN(C/C=C/c2ccccc2)C1 (stereo not given)	Pf growth 96h inconclusive, Pf growth 48h 5.2µM (no result: Giardia FBPA inh)
CCCOc1ccc(C(=O)NNC(=S)NC(=O)c2ccccc2)cc1	Giardia FBPA inh inconclusive, Pf growth 96h 3.3µM, Pf growth 48h 10µM
Cc1ccc2c(c1)C1CN(C)CCC1N2C(=O)COc1ccccc1F (stereo not given)	Pf growth 96h 11.7µM, Pf growth 48h inconclusive
CCOC(N)=O	none (no result: Shiga inhibitor, CHX counter, NS1 inh)
O=C(CCc1nc(-c2ccccc2Cl)no1)NC1CCCCC1	none (no result: Giardia FBPA inh)
O=C(NC(C(=O)N/N=C/c1ccccc1)c1n[nH]c(=O)c2ccccc12)c1ccccc1 (stereo not given)	Pf growth 48h inconclusive
COC(=O)Cc1ccc(OCc2ccc(Cl)nc2)cc1	Shiga inhibitor 52, CHX counter 37
Cc1nc(Nc2ccccc2)sc1C(=O)Nc1ccccc1	Pf growth 96h inconclusive, Pf growth 48h inconclusive, Shiga inhibitor 58.6, CHX counter 39.3
CCN(Cc1nc2cc(Cl)ccc2c(=O)[nH]1)C(=O)c1ccc(C)c(NC(=O)c2ccco2)c1	Pf growth 96h 8.28µM, Pf growth 48h 9.28µM (no result: Giardia FBPA inh, Shiga inhibitor, CHX counter, NS1 inh)
Cc1ccc(-n2nnnc2CN2CCCCC2)cc1	Pf growth 96h 2.1µM
O=C(COc1ccc2ccc(=O)oc2c1)Nc1cccnc1	none
C=C(C)COc1ccc(-c2nc(N)nc(C(F)(F)F)c2-c2ccc(OC)cc2)c(O)c1	Pf growth 96h 2.1µM, Pf growth 48h 2.9µM
Cc1ccc(S(=O)(=O)N2CCN(C(=O)C(F)(F)F)C2c2ccc(N(C)C)cc2)cc1 (stereo not given)	Pf growth 96h 13µM (no result: Giardia FBPA inh)
CCOC(=O)c1csc(NC(=O)CSc2nnc(C3CC3)n2C)n1	Pf growth 96h inconclusive
CC1(C)C2CCC1(CS(=O)(=O)N1CCCc3ccccc31)C(=O)C2 (stereo not given)	CHX counter 18
CCOc1ccccc1OCCCC(=O)ON=C(N)c1ccccc1	none (no result: Giardia FBPA inh, Shiga inhibitor, CHX counter, NS1 inh)
Cc1ccc(-n2c(SCC(=O)N(C)C)nnc2-c2ccco2)cc1	NS1 inh inconclusive
O=C(N/N=C/c1ccc(Sc2nc3ccccc3s2)c([N+](=O)[O-])c1)c1ccccn1	Pf growth 96h 10.4µM, Pf growth 48h inconclusive (no result: Giardia FBPA inh)
COc1ccc(NC2=NC(C)(CO)CS2)cc1 (stereo not given)	Pf growth 48h inconclusive, CHX counter 14.4
Cc1ccc(S(=O)(=O)N2CCC(C(=O)NCC(C)(C)N3CCOCC3)CC2)c(C)c1	Pf growth 96h inconclusive (no result: Giardia FBPA inh, Shiga inhibitor, CHX counter, NS1 inh)
Cn1c(Nc2ccccc2)nc2ccccc21	Pf growth 96h inconclusive, CHX counter 25
CC1=NN(C(=O)c2ccncc2)C(=O)[C@@H]1N=Nc1ccc2ccccc2c1	none (no result: Giardia FBPA inh, Pf growth 96h, Pf growth 48h, Shiga inhibitor, CHX counter)
CC1CCN(C(=O)COC(=O)C2CCN(S(=O)(=O)c3c(Cl)cccc3Cl)CC2)CC1	none (no result: Giardia FBPA inh, Shiga inhibitor, CHX counter, NS1 inh)
O=P(c1ccccc1)(c1ccccc1)C(c1ccccn1)P(=O)(c1ccccc1)c1ccccc1	Pf growth 96h 9.3µM, Pf growth 48h inconclusive
CCCCc1nc2c(c3c1C[C@H](C)OC3)CN(C(=O)c1ccco1)CC2	none (no result: Pf growth 96h, Pf growth 48h, Shiga inhibitor, CHX counter, NS1 inh)
O=C(Cc1cccs1)Nc1ccccc1NC(=O)Cc1cccs1	Pf growth 96h inconclusive
CC(C)N(C)Cc1cn(C)nc1-c1ccc(Oc2ccccc2)cc1	Pf growth 96h 5.2µM (no result: Shiga inhibitor)
Brc1ccccc1-c1nnc(COc2cccc3cccnc23)o1	none (no result: Pf growth 96h)
O=C(Cc1ccccc1)Nc1ccc(NC(=O)c2ccccc2)nc1	Pf growth 96h inconclusive, Shiga inhibitor 174, CHX counter 38
CC1=NC(=O)C(N=Nc2ccccc2)N1c1ccccc1 (stereo not given)	Shiga inhibitor 52, CHX counter 29
N/C(Cc1nc(-c2ccc(Cl)cc2)cs1)=N/O	Shiga inhibitor 40, CHX counter 41
CCc1ccc(OCC(=O)O/N=C(\N)c2cccnc2)cc1	Shiga inhibitor 44, CHX counter 32
CC1(C)CC(=O)C2=C(C1)NC1=C(C(=O)c3ccccc31)C2c1cc([N+](=O)[O-])ccc1O (stereo not given)	Pf growth 48h inconclusive
COc1ccc(C)cc1NC(=O)C(Sc1nnc(Nc2cc(C)ccc2OC)s1)c1ccccc1 (stereo not given)	Pf growth 96h 10µM, NS1 inh inconclusive
CC(=O)OC1CC(C)N(C(=O)c2ccccc2)c2ccc(C)cc21 (stereo not given)	none (no result: Pf growth 96h)
CC(C)(C)NC(=O)NCC1CCCC1NC(=O)NC(C)(C)C (stereo not given)	none
Cc1cccc(C(=O)NCC(c2ccco2)N(C)C)c1 (stereo not given)	none (no result: NS1 inh)
COc1ccc(OCc2cc(C(=O)NCCN3CCCc4ccccc43)no2)c(Cl)c1	Pf growth 48h inconclusive, CHX counter 16 (no result: Giardia FBPA inh)
COc1ccc(C2(c3ccc(OC)cc3)NC(=O)N(CC(=O)N(C)C)C2=O)cc1	none
CCC/C=C(\CCC)C(NC(=O)CCc1ccccc1)c1ccc(C(F)(F)F)cc1 (stereo not given)	none (no result: Pf growth 96h, Pf growth 48h, Shiga inhibitor, CHX counter, NS1 inh)
Cc1c(C(=O)OCC(=O)Nc2ccc(N3CCOCC3)cc2)oc2ccccc12	none (no result: Giardia FBPA inh, Shiga inhibitor, CHX counter, NS1 inh)
CN(C)CCCN=c1c2ccccc2n(C)c2[nH]c(=O)n(C)c(=O)c12	none (no result: Giardia FBPA inh, Pf growth 96h, Pf growth 48h, Shiga inhibitor, CHX counter)
COc1ccccc1C(=O)NC(=O)COC(=O)c1ccc(C)o1	none (no result: Giardia FBPA inh, Shiga inhibitor, CHX counter, NS1 inh)
COC12NC(=O)N(C)C1(OC)C(=O)N(C)C(=O)N2C (stereo not given)	none
COc1ccc(-c2ccc([C@H]3[C@@H]4C=CCC[C@@]4(C)C(=O)N3Cc3ccccc3)c(F)c2)cc1OC	Pf growth 96h inconclusive, Pf growth 48h inconclusive, CHX counter 37
CCOC(=O)c1snc(-c2ccc(F)cc2)c1N	Shiga inhibitor 103, CHX counter 35 (no result: Pf growth 96h)
COc1ccc(C(=O)c2coc3ccc(O)c(CN4CCCCC4)c23)cc1	Pf growth 48h 7.38µM
O=C(Nc1cccc(O)c1)c1cc(-c2ccccc2Cl)on1	none
CC1=NCC[N@@+]1(CCc1ccccc1)Cc1ccccc1	none (no result: Giardia FBPA inh, Pf growth 96h, Pf growth 48h, Shiga inhibitor, CHX counter)
O=C(COC(=O)/C=C/c1cccc(C(F)(F)F)c1)NCCN1C(=O)CSC1=O	none (no result: Giardia FBPA inh, Shiga inhibitor, CHX counter, NS1 inh)
Cc1ccc(/C=C/C(=O)OCC(=O)Nc2cccc(S(=O)(=O)N(C)C)c2)o1	CHX counter 14
Cc1ccc(/C=C2/C(=O)c3ccc(C(=O)O)cc3C2=O)o1	Giardia FBPA inh inconclusive, Pf growth 96h 8.3µM
CCN(CC)S(=O)(=O)c1ccc2oc(C(=O)NCc3ccc(F)cc3)c(C)c2c1	Pf growth 48h 8.3µM (no result: Pf growth 96h)
CCCn1c(C(C)Nc2nc(-c3cc(Cl)c(N)c(Cl)c3)cs2)nc2cc(Cl)c(N3CCCCC3)cc21 (stereo not given)	Pf growth 96h 7.4µM, Pf growth 48h inconclusive
CC(=O)Nc1ccc(S(=O)(=O)N2CCN(c3nc(NC4CCCC4)c4ccccc4n3)CC2)cc1	Pf growth 96h inconclusive, Pf growth 48h 2.1µM
CCOC(=O)c1ccc(NC2=CC(=O)C(=O)c3ccccc32)cc1	Pf growth 48h 5.9µM (no result: Giardia FBPA inh)
Cc1ccccc1N1CCN(C(=S)c2ccc(-c3cccc([N+](=O)[O-])c3)o2)CC1	Pf growth 96h inconclusive, Pf growth 48h 10.4µM (no result: NS1 inh)
CCCOc1ccc(C(=O)NNC(=S)NC(C)=O)cc1	Pf growth 96h 0.33µM, Pf growth 48h inconclusive
C/C(=N\NC(=O)c1cccnc1)c1ccc(Br)cc1	CHX counter 16
C/C=C/c1ccc(OCC(O)CNCCc2ccc(OC)cc2)c(OC)c1 (stereo not given)	Pf growth 96h inconclusive, Pf growth 48h inconclusive
